# FBPA Giardia inh: inhibitors of Giardia lamblia fructose-1,6-bisphosphate aldolase | 290,000 tested, 0.71% active | Potency, µM (series often up to 59.6 µM), actives largely listed as inhibitors | A8B2U2 | purified Giardia FBPA | AID 2451; also: nearly all actives have a fitted effect of over 55% in size
# Target sequence (A8B2U2 whole entry, looked up): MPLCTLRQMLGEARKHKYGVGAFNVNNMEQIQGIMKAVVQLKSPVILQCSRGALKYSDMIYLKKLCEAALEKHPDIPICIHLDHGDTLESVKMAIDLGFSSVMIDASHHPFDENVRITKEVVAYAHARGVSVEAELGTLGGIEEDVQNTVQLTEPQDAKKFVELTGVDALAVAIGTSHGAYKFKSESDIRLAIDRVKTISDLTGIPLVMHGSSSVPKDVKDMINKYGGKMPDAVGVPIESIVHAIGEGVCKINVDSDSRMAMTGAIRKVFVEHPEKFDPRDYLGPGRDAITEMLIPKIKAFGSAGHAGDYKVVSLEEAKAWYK
#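 40 nM FBPA preincubated 10 min at RT with compound (up to 57.5 uM final), then substrate plus GAPDH/TPI/NAD/arsenate coupling and diaphorase/resazurin added. Fluorescence read after 20 min at RT, 525/598 nm.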
# RE007 growth inh: less growth of the S. pombe RE007 Vpr strain; S. pombe RE007 Vpr strain, BacTiter-Glo ATP luminescence, 24 h; Potency, µM (series often up to 92.2 µM), actives largely listed as inhibitors; 360,000 tested, 0.21% active; AID 651644; active = well fitted falling curve with a large enough effect; inconclusive = small, poorly fitted or top-dose-only effect; inactive = no such curve, though single readings can be large or run the other way; also: nearly all actives have a fitted effect of over 50% in size
#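 Fission yeast strain RE007, carrying one chromosomally integrated HIV-1 vpr copy, was seeded at OD 0.01 in PMG+AL medium with 23 nL pinned compound. After 24 h at 30 °C and 99% humidity, viability was read by BacTiter-Glo luminescence.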
# LmPK inhibitor: LmPK (Leishmania mexicana) enzyme inhibition | AID 1721 | purified LmPK, Kinase-Glo ATP luminescence, 1 h | Potency, µM (titrated, usually from 57.5 µM), hits mostly inhibitors | 290,000 tested, 0.37% active | Q27686
#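 Kinase-Glo luminescence read after 1 h RT reaction of 0.1 nM LmPK with 0.5 mM PEP and 0.1 mM ADP. Activity scaled between uninhibited and enzyme-free controls.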
# TbPYK inhibitor: blocks Trypanosoma brucei pyruvate kinase | Q57TT1 | TbPYK enzyme, Kinase-Glo Plus ATP luminescence, 45 min | Potency, µM (series often up to 76.8 µM), usual class: inhibitors | 410,000 tested, 0.12% active | AID 624173; also: nearly all actives have a fitted effect of over 50% in size
#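 In this concentration-response screen, enzyme-free wells defined baseline while DMSO plates tracked drift. Each reaction combined TbPYK, substrate, compound and 130 uM ADP for 45 min at room temperature. Kinase-Glo Plus luminescence gave the signal.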
# Cycloheximide cs: counter-screen for Shiga toxin inhibitors: cycloheximide protein synthesis inhibition | cell reporter, cycloheximide protein synthesis inhibition counterscreen | max response, % | 300,000 tested, 12% active | AID 2314; in the data active = max response mostly above about 13%, no sharp cut-off; inactive = mostly below about 14%; also: read at 38.3 µM for the half of the compounds with a filed dose
# Shiga toxin inh: inhibitors of Shiga toxin in Vero cells | Vero cells, Shiga toxin protein synthesis inhibition reporter | inhibition, % at 38.7 µM | 290,000 tested, 9.2% active | AID 2315; in the data active = inhibition mostly above about 28%, no sharp cut-off; inactive = mostly below about 43%
# Hits are given with their value; n = inactive; u = inconclusive; x = no result given; ! = not confirmed by another sample; [ ] = dose if it differs, or a comment. The sample as a whole holds a higher share of hits than the screen did. Unless noted, calls follow the shape of the dose curve; as a rule, active = well fitted curve in the direction sought with a large enough effect; inconclusive = small, poorly fitted or top-dose-only effect, or another doubt; inactive = no such curve, though single readings can be large; an effect the other way counts as inactive or inconclusive.
SMILES,FBPA Giardia inh,RE007 growth inh,LmPK inhibitor,TbPYK inhibitor,Cycloheximide cs,Shiga toxin inh
CCc1cccc(CC)c1NC(=O)C(Cc1ccccc1)NS(=O)(=O)c1cccc2nsnc12 (centres undefined),x,x,x,n,x,x
CN(C)Cc1c(O)ccc2c(-c3ccccc3)cc(=O)oc12,n,n,n,n,n,n
N#Cc1ccc(Cn2ccnc2C(=O)Nc2ccccc2)cc1,n,n,n,n,n,n
CCOC(=O)c1[nH]c(C)c(C(=O)O)c1C,n,x,n,x,n,n
COc1ccc(CNC(=O)CCS(=O)(=O)c2cc(Br)cc3c2N(C(=O)C2CC2)CC3)cc1,x,x,x,n,x,x
CC(C)[C@H](NC(N)=O)C(=O)Nc1cccc(S(=O)(=O)N2CCOCC2)c1,n,n,n,u,n,n
Cc1ccc2nc(Nc3ccc(Br)cc3)nc(-c3ccccc3)c2c1,x,x,x,n,x,x
O=C(NCCOc1ccccc1)C1CCC(=O)N(Cc2ccc(Cl)cc2)C1 (centres undefined),x,n,n,n,n,n
CN1CCN(C(=O)c2cc(COc3ccc(F)cc3Cl)on2)CC1c1ccccc1 (centres undefined),n,n,n,n,n,n
O=C(N/N=C/c1ccc(-c2cccc(C(F)(F)F)c2)o1)c1cccc(F)c1,n,n,n,n,32,40
Cc1ccc(NC(=O)c2cc(F)c(F)cc2Cl)nc1,n,n,n,n,58,49
O=C(NC(=S)N1CCCc2ccccc21)c1ccc([N+](=O)[O-])cc1,n,n,n,n,47,58
CN(C)c1cccc(/C=C(\C#N)c2ccccc2)c1,n,x,n,n,42,77
Nc1ccc(C(=O)OCc2nc3ccccc3s2)cc1,n,n,n,n,56.2,87.1
COc1ccccc1N1CCN(C(=O)CSc2nc3ccccc3o2)CC1,n,n,n,n,40.5,110.5
CC(C(=O)O)n1c2ccccc2c2cnn(C)c(=O)c21 (centres undefined),n,n,n,n,n,n
O=C1C(Cl)=C(N2CCCCCC2)C(=O)N1c1ccc(Br)cc1,n,n,n,n,n,n
Cc1ccc(/C(O)=C2\C(=O)C(=O)N(C)C2c2ccc(F)cc2)cc1 (centres undefined),n,n,n,n,n,n
O=C(Nc1cccc(C(=O)N2CCN(c3ccccc3)CC2)c1)c1ccco1,x,n,n,n,n,n
COc1ccc(C2=NN(C(=O)CSc3nc4ncc(Cl)cc4[nH]3)C(c3ccco3)C2)cc1 (centres undefined),n,n,n,n,21,n
Cc1ccc(CNc2ccc3c(c2)ncn3C(C)(C)C)cc1,n,n,n,n,40.4,132.7
O=C(Nc1cccc2cccnc12)c1cc(F)c(F)cc1Cl,n,n,n,n,29,x
Cn1c(NCc2cc(Br)ccc2O)nc2ccccc21,n,n,n,n,26.9,65.9
S=c1[nH]c2ccc(Cl)cc2[nH]1,n,n,n,u,n,n
COc1cc(NC(=O)c2cc3ccccc3cc2O)c(OC)cc1Cl,n,n,n,n,19,63
SMILES,FBPA Giardia inh,RE007 growth inh,LmPK inhibitor,TbPYK inhibitor,Cycloheximide cs,Shiga toxin inh
CCN(CC)S(=O)(=O)c1ccc2c(c1)N(CC(=O)N1CCN(c3ccc(Cl)cc3)CC1)C(=O)CO2,x,x,x,n,x,x
O=C(OCc1nc2ccccc2s1)c1cc2ccccc2oc1=O,n,x,n,x,34.0,39.5
C/C=C/C(=O)[C@@H](C)[C@@H](/C=C/C[Si](C)(C)C)C(C)C,n,x,x,x,n,n
CCC(C)(C)NC(=O)CN(Cc1cccs1)C(=O)C(=O)Nc1ccc2c(c1)OCCO2,n,n,n,n,n,n
c1cncc(-c2nc3ccccc3[nH]2)c1,n,n,n,n,37.0!,71.4!
O=C(N/N=C/c1ccco1)c1cc(-c2ccc(Cl)cc2)n[nH]1,n,n,n,n,n,n
Cc1ccc(NC(=O)c2ccc3nc(N4CCOCC4)sc3c2)c(Cl)c1,n,n,n,n,16,n
O=C(c1cc(COc2cccc(C(F)(F)F)c2)on1)N1CCc2ccccc2C1,x,n,x,n,x,x
Cn1c(=NC(=O)c2ccc(F)cc2)sc2cc(Br)ccc21,x,x,x,n[15.4 µM],x,x
CN(C)CCn1c(SCc2ccccc2C#N)nc2c(sc3ccccc32)c1=O,n,n,n,n,n,n
Cc1cc(Nc2cccc(C(=O)O)c2)n2nc(C)nc2n1,x,x,x,n,x,x
COc1cccc(C(=O)Nc2ccc3c(c2)n(C)c(=O)n3C)c1,n,n,n,n,n,n
O=C(Nc1ccc(C(=O)N2CCOCC2)cc1)c1cccc(Br)c1,x,n,n,n,30,n
Cc1nc2cc3sc(C)nc3cc2s1,n,n,n,n,33.3,72.9
CC(C)COc1ccc(C(=O)OCCN2CCCCC2)cc1,n,n,n,n,n,37.1
O=C(Nc1ccc(NC(=S)NC(=O)c2ccco2)cc1)c1ccccc1,n,n,n,n,n,n
CCS(=O)(=O)/N=C(\N)c1ccccc1,n,n,n,n,30,n
Cc1nn(-c2ccccc2)c(Cl)c1CN(C(=O)CCl)c1cccc2ccccc12,n,n,n,n,12,n
O=C(Nc1ccccn1)c1ccc(Cl)s1,n,u,n,n,62,100
CCOC(=O)c1[nH]c(C)c(CC(C)C)c1C,n,n,n,n,20,n
Nc1nc2ccc(N3CCOCC3)cc2s1,n,n,n,n,34,32
Cc1cc(NC(=O)c2cccc(Br)c2)n[nH]1,x,n,x,n,x,x
O=C(COc1ccccc1Br)NC1CC1,x,n,n,n,14.7,n
COc1ccc(NC(=O)c2ccc3c(c2)CCN3S(=O)(=O)c2ccc(C)cc2)cc1Cl,x,x,x,n,x,x
COc1cc(/C=N/Nc2ccccc2)ccc1OC(=O)c1cccs1,n,n,n,n,35,n
SMILES,FBPA Giardia inh,RE007 growth inh,LmPK inhibitor,TbPYK inhibitor,Cycloheximide cs,Shiga toxin inh
CCOc1ccc2nc(SCC(=O)N3CCCCCC3)c(C#N)cc2c1,u,n,n,n,n,n
Cc1cc(C(C)C)n2c(nc3ccccc32)c1C#N,n,x,n,x,n,n
O=C(CCN1CCCC1)Nc1ccc(Br)cc1,n,n,n,n,n,n
CCC(Sc1nnc2c(n1)[nH]c1ccccc12)C(=O)Nc1nnc(C(C)C)s1 (centres undefined),x,x,x,n,x,x
CC(C)(C)NC(=O)CSc1nnnn1C(C)(C)C,n,n,n,n,25,32
CN(C)c1ccc(/C=C(\Cl)c2nc3ccccc3s2)cc1,n,n,n,n,65.8,79.3
COc1ccc(CCNC(=O)C(C)n2nc(C)c3sc4ccccc4c3c2=O)c(OC)c1 (centres undefined),x,x,x,n,x,x

# Bioassay records as filed in PubChem.
